From PubChem BioAssay (EPA / NIEHS)
Records with an inconclusive call do not appear. Active and inactive are the calls of the source. How the source made its calls, unless noted: active means hit-call score of the fitted dose curve at least 0.9, where 1 is the maximum; inactive means score below 0.9.

Legend:
[1] = CCTE_Shafer_MEA_acute_burst_percentage_mean: CCTE's Neural Acute Assay for Percentage of Spikes in a Burst, Shafer Lab (AID 2284017);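 on AC50: curve fitted for loss of signal so potency reflects decreased burst percentage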
In short: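 Compounds were tested at 0.03-40 uM on primary rat cortical neuron networks grown over microelectrodes, with at least three wells per compound. Spontaneous firing was recorded for 40 min before and 40 min after dosing, and the change in burst percentage was computed per well.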

[2] = CCTE_Shafer_MEA_acute_burst_percentage_std: CCTE's Neural Acute Assay for Standard Deviation of Burst Percentage, Shafer Lab (AID 2284018);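 further: fitted in the negative direction so actives lower burst percentage SD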
In short: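 Rat primary cortical neurons on 48-well MEAs, DIV 13 or 15, 37 C. 40-min baseline then 40-min recording with compound (0.03-40 uM); well-level SD of per-electrode burst spike percentage, expressed as percent change from baseline.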

[3] = CCTE_Shafer_MEA_acute_per_network_burst_spike_number_std: CCTE's Neural Acute Assay for Standard Deviation of Number of Spikes in a Network Burst, Shafer Lab (AID 2284020);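 further: fitted for decrease in spike-number SD versus DMSO so actives lower it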
In short: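 Rat primary cortical neurons on 48-well MEA (16 electrodes/well), treated DIV 13 or 15 at 0.03-40 uM, ≥3 wells per compound. 40 min recordings at 37 C before and after dosing; value is percent change in network-burst spike-number SD, negative direction vs DMSO.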

[4] = CCTE_Shafer_MEA_acute_per_network_burst_electrodes_number_mean: CCTE's Neural Acute Assay for Mean Number of Electrodes in a Network Burst, Shafer Lab (AID 2284021);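 further: curves fitted for decreases only so hits reduce electrodes per burst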
In short: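 Percent change from baseline was computed as mean electrode count per network burst, comparing 40 min recordings before and during compound (0.03-40 uM) exposure. Cultures were rat cortical neurons at DIV 13 or 15, recorded on MEAs at 37 C with an adaptive 8x rms threshold.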

[5] = CCTE_Shafer_MEA_acute_network_burst_percentage: CCTE's Neural Acute Assay for Percentage of Network Bursts, Shafer Lab (AID 2284022);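 further: curves fitted for loss so actives lower network burst percentage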
In short: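 Network burst percentage (spikes in network bursts divided by total spikes) recorded at 37 C over 40 min baseline and 40 min after compound, 0.03-40 uM, in rat cortical cultures at DIV 13 or 15. Analysed as percent change from baseline versus DMSO.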

[6] = CCTE_Shafer_MEA_acute_cross_correlation_area: CCTE's Neural Acute Assay for Area of Cross Correlation, Shafer Lab (AID 2284024);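 further: area under pooled inter-electrode spike cross-correlation near zero lag as percent change from own baseline; curves fitted for loss of cross-correlation area so actives lower synchrony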
In short: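 Percent change in well-wide cross-correlation area (window around zero lag) between 40 min baseline and 40 min post-compound recordings, 37 C; rat cortical cultures on MEA at DIV 13 or 15, dosed 0.03-40 uM, wells needing >/= 10 active electrodes.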

[7] = CCTE_Shafer_MEA_acute_cross_correlation_HWHM: CCTE's Neural Acute Assay for Cross Correlation at Half Width at Half Maximum, Shafer Lab (AID 2284026);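 further: percent change per well from pre-dose baseline in spike cross-correlogram half width; hits are a decrease in cross-correlogram half width relative to DMSO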
In short: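 Per-well percent change in cross-correlogram half width at half maximum, derived from 40-min recordings before and after compound (0.03-40 uM) at 37 C. Cultures were rat cortical neurons, DIV 13 or 15, with adaptive spike detection at 8x rms.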

[8] = CCTE_Shafer_MEA_acute_synchrony_index: CCTE's Neural Acute Assay for Synchrony, Shafer Lab (AID 2284027);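 further: fitted for loss of signal so actives lower synchrony relative to DMSO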
In short: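 Readout is percent change in the unitless network synchrony index (0 low, 1 high) between a 40-min baseline and a 40-min recording in compound. Cultures were primary rat cortical neurons on MEAs, treated at 0.03-40 uM on DIV 13 or 15.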

[9] = biological target: Estrogen receptor (Homo sapiens) (UniProt P03372); experiment: CCTE_Deisenroth_AIME_384WELL_LUC_Active: CCTE's 384-well Estrogen Receptor Transactivation Assay with AIME metabolic competence (ERTA luciferase; metabolism positive), Deisenroth Lab (AID 2284030; active means hit-call score of the fitted dose curve at least 0.9, where 1 is the maximum)
Estrogen receptor (Homo sapiens), sequence (P03372 whole entry, looked up): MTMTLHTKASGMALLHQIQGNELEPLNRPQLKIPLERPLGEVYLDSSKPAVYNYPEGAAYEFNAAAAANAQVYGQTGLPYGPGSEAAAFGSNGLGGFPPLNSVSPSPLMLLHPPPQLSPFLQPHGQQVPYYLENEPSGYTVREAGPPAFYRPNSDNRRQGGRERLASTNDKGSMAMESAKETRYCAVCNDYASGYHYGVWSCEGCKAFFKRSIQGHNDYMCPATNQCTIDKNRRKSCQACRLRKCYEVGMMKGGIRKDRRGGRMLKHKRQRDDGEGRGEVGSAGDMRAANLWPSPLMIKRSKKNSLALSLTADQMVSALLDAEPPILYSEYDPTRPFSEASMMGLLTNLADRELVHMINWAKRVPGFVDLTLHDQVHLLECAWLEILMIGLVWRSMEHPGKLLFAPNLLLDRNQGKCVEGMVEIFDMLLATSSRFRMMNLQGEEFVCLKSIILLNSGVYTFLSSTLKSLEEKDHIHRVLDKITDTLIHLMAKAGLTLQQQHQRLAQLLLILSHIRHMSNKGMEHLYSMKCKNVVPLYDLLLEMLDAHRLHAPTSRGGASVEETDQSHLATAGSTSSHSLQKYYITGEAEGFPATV
In short: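 VM7Luc4E2 breast cells were given, for 24 hours, medium pre-incubated for 2 hours with parent chemical (0.002-200 uM, 10 concentrations) and alginate-encapsulated phenobarbital/beta-naphthoflavone-induced rat hepatic S9. Luciferase gain of signal was fitted against 17beta-estradiol; n=4 or more.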

[10] = biological target: Estrogen receptor (Homo sapiens) (UniProt P03372); experiment: CCTE_Deisenroth_AIME_384WELL_LUC_Inactive: CCTE's 384-well Estrogen Receptor Transactivation Assay without AIME metabolic competence (ERTA luciferase; metabolism negative), Deisenroth Lab (AID 2284038; active means hit-call score of the fitted dose curve at least 0.9, where 1 is the maximum;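 further: VM7Luc4E2 breast cells given medium preincubated 2 h with S9-free microspheres; hits raise estrogen receptor luciferase signal so potencies reflect agonists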)
In short: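 Metabolism-negative mode: chemicals (10-point, 0.002–200 uM) held 2 h with alginate-water microspheres, then conditioned medium applied to VM7Luc4E2 cells for 24 h. Luciferase induction referenced to 17beta-estradiol.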

[11] = CCTE_Deisenroth_AIME_384WELL_CTox_Inactive: Cytotoxicity Assessment (CTOX) in CCTE's 384-well Estrogen Receptor Transactivation Assay without AIME metabolic competence (metabolism negative), Deisenroth Lab (AID 2284039; active means hit-call score of the fitted dose curve at least 0.9, where 1 is the maximum;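 further: cell viability via live-cell protease substrate cleaved to fluorescent probe; cells exposed 24 h to medium preincubated 2 h with alginate-water beads without S9; loss of fluorescence signal means loss of viability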)
In short: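 Fluorescence from a live-cell protease substrate, read after 24 h in VM7Luc4E2 cells, indicated viability. Test medium came from a 2 h AIME step without hepatic S9 (alginate-water microspheres); concentrations spanned 0.002 - 200 uM, single technical replicate per run.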

[12] = biological target: Estrogen receptor (Homo sapiens) (UniProt P03372); experiment: CCTE_Deisenroth_AIME_384WELL_LUC_Shift: CCTE's 384-well Estrogen Receptor Transactivation Assay with AIME metabolic competence data shift (ERTA luciferase; difference in metabolism positive and negative), Deisenroth Lab (AID 2284041);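 further: shift is response with S9 minus without S9 so positive means metabolism raised ER signal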
In short: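 Chemicals (0.002–200 uM, 10 points) pre-incubated 2 h with alginate-encapsulated induced male Sprague Dawley rat liver S9 or S9-free, then medium applied 24 h to VM7Luc4E2 cells; luciferase. Endpoint is per-concentration difference, S9-positive minus negative.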

[13] = CCTE_Shafer_MEA_dev_firing_rate_mean: CCTE's Neural Network Formation Assay for Mean Firing Rate, Shafer Lab (AID 2284031)
In short: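 Rat primary cortical neurons were seeded on multielectrode arrays and treated from plating through day 12, with redosing at each feed. Spontaneous spiking was recorded four times; mean firing rate AUC was fitted downward against DMSO.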

[14] = CCTE_Shafer_MEA_dev_per_burst_spike_percent: CCTE's Neural Network Formation Assay for Percent of Spikes in a Burst, Shafer Lab (AID 2284032)
In short: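 Rat primary cortical neurons on 16-electrode MEA wells, dosed from plating day 0 for 12 days with renewal on DIV 5 and 9; spikes-in-bursts percentage averaged over bursting electrodes, collapsed as AUC across days 5, 7, 9, 12; loss direction versus DMSO.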

[15] = CCTE_Shafer_MEA_dev_active_electrodes_number: CCTE's Neural Network Formation Assay for Number of Active Electrodes, Shafer Lab (AID 2284040; active means hit-call score of the fitted dose curve at least 0.9, where 1 is the maximum)
In short: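 Primary rat cortical neurons on 16-electrode MEA wells, exposed from day 0 through day 12 with compound renewed at DIV 5 and 9 feeds. Active electrodes (mean firing ≥5 spikes/min) counted at DIV 5, 7, 9, 12; trapezoidal AUC across days, loss-of-signal versus DMSO.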

[16] = CCTE_Shafer_MEA_dev_burst_rate: CCTE's Neural Network Formation Assay for Burst Rate, Shafer Lab (AID 2284042)
In short: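 Developmental network assay measuring how 12-day exposure of rat cortical neuron cultures alters bursting on extracellular MEA recordings. Values are AUC of well-mean burst rate across four recording days, relative to DMSO vehicle.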

[17] = CCTE_Shafer_MEA_dev_bursting_electrodes_number: CCTE's Neural Network Formation Assay for Number of Bursting Electrodes, Shafer Lab (AID 2284043; active means hit-call score of the fitted dose curve at least 0.9, where 1 is the maximum)
In short: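 Primary rat cortical neurons plated on 16-electrode MEA wells, exposed from day 0 with compound renewed at DIV 5 and 9. Electrodes bursting ≥1 burst per 2 min counted on days 5, 7, 9 and 12; trapezoidal AUC across days, fitted for loss versus DMSO.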

Measured: AC50

CCN(CC)C(=O)c1cc(S(=O)(=O)Cc2ccccc2)c(N2CCC(c3ccccc3)CC2)cc1N(CC)CCN(C)C
active: [1] 13 µM | [5] 13.3 µM | [7] 11 µM | [8] 11.8 µM
not listed: [13] | [14] | [15] | [16] | [17]
inactive: all other assays above

NC(=O)c1nc(-c2cccc(-c3cc(F)ccc3OCC(F)(F)C(F)(F)F)c2)n[nH]1
active: [1] 7.48 µM | [2] 2.16 µM | [3] 37.4 µM | [7] 8.29 µM | [8] 6.63 µM
inactive: [4] | [5] | [6]

NCc1cccc(C2CCN(C(=O)c3ccc(C#Cc4ccccc4F)o3)CC2)c1
inactive: [2] | [6]
active: [1] 30.8 µM | [3] 20 µM | [4] 20 µM | [5] 31.4 µM | [7] 34.9 µM | [8] 28.6 µM

CCCCOC(=O)c1ccc(O)cc1
active: [1] 31.1 µM
inactive: [2] | [3] | [4] | [5] | [6] | [7] | [8]

CC(C)(C)c1cc(/C=C2\SC(N)=NC2=O)cc(C(C)(C)C)c1O
not listed: [13] | [14] | [15] | [16] | [17]
inactive: all other assays above

CN1C(=O)CC[C@H]1c1cccnc1
not listed: [9] | [10] | [11] | [12]
inactive: all other assays above

O=C(O)c1ccccc1-n1cc(C(=O)O)c(=O)c2cc(Nc3c(F)cc(F)cc3Cl)c(Cl)cc21
inactive: [1] | [2] | [3] | [4] | [5] | [6] | [7] | [8]

Clc1ccccc1C(c1ccccc1)(c1ccccc1)n1ccnc1
active: [1] 7.02 µM | [2] 9.25 µM | [3] 6.71 µM | [4] 2.24 µM | [5] 5 µM | [7] 9.09 µM | [8] 6.8 µM
inactive: [6] | [13] | [14] | [16]

OC12N=C(c3ccccc3)SC1Cc1cc(Cl)ccc12 (stereo unspecified)
active: [1] 32.6 µM | [2] 30.7 µM | [4] 32.5 µM | [7] 31.3 µM | [8] 31.8 µM | [12] 3.82 µM
inactive: [3] | [5] | [6] | [9] | [10]
